# Source: PMC7862700, “An all-to-all approach to the identification of sequence-specific readers for epigenetic DNA modifications on cytosine”
# What was measured:
# Experiment in all cases: DAPPL (digital affinity profiling via proximity ligation, sequencing); 10 mM Tris-HCl pH 7.5, 50 mM NaCl, 1 mM DTT, 4% glycerol, room temperature, 30 min; GST-TFs on glutathione beads, 16-mer random dsDNA library, 0.1% formaldehyde crosslink after washing; high values mean tight binding
# [1] = target: T1, FLI1 (Homo sapiens, UniProt Q01543 1-452); details: protein: recombinant; tags: N-terminal GST; dsDNA, one strand shown
# T1 sequence: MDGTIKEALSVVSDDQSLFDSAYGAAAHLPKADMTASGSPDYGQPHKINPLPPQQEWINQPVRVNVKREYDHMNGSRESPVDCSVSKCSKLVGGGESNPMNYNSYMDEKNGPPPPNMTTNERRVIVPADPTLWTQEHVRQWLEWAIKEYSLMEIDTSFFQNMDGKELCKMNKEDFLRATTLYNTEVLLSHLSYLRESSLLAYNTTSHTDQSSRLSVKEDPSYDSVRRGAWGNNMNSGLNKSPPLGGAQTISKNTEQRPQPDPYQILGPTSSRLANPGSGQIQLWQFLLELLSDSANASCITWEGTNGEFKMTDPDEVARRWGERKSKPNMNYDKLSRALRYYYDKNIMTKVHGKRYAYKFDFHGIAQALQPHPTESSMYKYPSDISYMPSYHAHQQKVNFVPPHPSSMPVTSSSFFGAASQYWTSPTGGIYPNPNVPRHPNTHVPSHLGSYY
# Procedure, shortened: (§1)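 Human transcription factors carrying a GST fusion were produced in yeast, bound to glutathione beads, tagged with DNA barcodes and pooled together with a tag-only sample. Each pool was held with 200 nmole of a random double-stranded 16-mer DNA library in Tris/NaCl/DTT/glycerol buffer for 30 min at room temperature, then washed, crosslinked in 0.1% formaldehyde, proximity-ligated with BsaI/T4 ligase (1 h, 37 °C), PCR-amplified and sequenced on an Illumina NextSeq500. Binding signal is the read frequency of each hexamer for a given factor divided by its frequency in the tag-only sample.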
# [2] = target: T2, ELK1 (Homo sapiens, UniProt P19419 1-428); details: protein: recombinant; tags: N-terminal GST; dsDNA, one strand shown
# T2 sequence: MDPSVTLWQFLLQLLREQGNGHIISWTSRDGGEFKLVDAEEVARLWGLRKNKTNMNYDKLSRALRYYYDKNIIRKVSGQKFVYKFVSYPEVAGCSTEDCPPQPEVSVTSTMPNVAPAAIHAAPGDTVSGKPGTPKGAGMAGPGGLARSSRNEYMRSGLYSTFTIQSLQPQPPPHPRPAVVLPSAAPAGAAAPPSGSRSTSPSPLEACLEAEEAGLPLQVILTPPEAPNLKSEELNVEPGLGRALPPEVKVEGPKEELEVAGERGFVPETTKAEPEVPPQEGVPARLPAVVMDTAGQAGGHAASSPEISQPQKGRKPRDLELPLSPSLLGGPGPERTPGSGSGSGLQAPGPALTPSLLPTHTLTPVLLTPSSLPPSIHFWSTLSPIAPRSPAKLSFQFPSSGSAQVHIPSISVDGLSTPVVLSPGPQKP
# Procedure, shortened: as §1
# [3] = target: T3, GABPA (Homo sapiens, UniProt Q06546 1-454); details: protein: recombinant; tags: N-terminal GST; dsDNA, one strand shown
# T3 sequence: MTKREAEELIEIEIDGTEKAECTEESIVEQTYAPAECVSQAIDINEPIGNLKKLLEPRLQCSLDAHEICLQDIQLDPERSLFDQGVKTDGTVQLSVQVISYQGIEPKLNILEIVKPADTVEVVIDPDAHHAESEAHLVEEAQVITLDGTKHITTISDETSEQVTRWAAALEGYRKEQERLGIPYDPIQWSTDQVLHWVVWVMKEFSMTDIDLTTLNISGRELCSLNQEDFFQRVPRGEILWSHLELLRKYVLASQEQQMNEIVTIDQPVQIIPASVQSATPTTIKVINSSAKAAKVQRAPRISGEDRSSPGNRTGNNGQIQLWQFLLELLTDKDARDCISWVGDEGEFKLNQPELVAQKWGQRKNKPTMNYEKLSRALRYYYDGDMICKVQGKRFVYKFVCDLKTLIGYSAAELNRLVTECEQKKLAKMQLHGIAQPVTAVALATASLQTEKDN
# Procedure, shortened: as §1
# [4] = target: T4, ERG (Homo sapiens, UniProt P11308 1-479); details: protein: recombinant; tags: N-terminal GST; dsDNA, one strand shown
# T4 sequence: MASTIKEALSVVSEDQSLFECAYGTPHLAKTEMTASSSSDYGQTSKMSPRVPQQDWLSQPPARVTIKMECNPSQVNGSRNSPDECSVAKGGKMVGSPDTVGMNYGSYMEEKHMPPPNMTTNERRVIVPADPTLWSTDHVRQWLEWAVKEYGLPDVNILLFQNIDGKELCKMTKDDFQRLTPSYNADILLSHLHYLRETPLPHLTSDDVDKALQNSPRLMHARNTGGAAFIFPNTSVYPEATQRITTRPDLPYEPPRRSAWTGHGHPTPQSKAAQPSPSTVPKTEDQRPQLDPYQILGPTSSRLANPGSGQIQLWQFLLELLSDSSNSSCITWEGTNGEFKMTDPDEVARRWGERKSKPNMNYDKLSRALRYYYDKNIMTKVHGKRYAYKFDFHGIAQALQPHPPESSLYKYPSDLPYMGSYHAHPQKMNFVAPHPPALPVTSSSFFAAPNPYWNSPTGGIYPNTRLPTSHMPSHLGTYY
# Procedure, shortened: as §1
# [5] = target: ELF1 (Homo sapiens, UniProt P32519 1-619); details: protein: recombinant; tags: N-terminal GST; dsDNA, one strand shown
# ELF1, sequence (P32519 whole entry): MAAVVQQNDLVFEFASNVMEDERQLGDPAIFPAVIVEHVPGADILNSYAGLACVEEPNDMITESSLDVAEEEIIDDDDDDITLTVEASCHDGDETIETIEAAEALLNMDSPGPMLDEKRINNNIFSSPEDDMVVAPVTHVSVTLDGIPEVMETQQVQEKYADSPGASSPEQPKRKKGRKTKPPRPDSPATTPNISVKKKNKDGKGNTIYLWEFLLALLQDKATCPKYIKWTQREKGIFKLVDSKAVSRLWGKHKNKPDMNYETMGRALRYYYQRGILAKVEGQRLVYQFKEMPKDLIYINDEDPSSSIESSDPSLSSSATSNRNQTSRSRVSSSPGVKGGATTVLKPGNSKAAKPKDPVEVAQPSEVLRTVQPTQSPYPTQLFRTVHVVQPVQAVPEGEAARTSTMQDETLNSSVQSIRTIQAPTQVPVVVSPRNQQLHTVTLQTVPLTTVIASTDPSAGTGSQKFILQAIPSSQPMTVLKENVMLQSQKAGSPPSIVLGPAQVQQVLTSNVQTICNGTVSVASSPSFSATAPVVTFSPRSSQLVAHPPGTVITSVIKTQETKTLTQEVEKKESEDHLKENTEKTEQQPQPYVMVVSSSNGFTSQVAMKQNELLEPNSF
# Procedure, shortened: as §1
# [6] = target: T5, EHF (Homo sapiens, UniProt Q9NZC4 1-300); details: protein: recombinant; tags: N-terminal GST; dsDNA, one strand shown
# T5 sequence: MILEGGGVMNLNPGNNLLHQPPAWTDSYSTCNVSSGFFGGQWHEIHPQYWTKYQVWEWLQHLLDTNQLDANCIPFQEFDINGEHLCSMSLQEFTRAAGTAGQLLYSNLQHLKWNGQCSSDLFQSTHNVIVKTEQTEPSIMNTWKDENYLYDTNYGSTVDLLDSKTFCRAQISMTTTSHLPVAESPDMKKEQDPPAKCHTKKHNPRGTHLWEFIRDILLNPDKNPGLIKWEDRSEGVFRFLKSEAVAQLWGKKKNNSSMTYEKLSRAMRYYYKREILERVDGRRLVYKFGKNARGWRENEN
# Procedure, shortened: as §1
# [7] = target: SPI1 (Homo sapiens, UniProt P17947 1-270); details: protein: recombinant; tags: N-terminal GST; dsDNA, one strand shown
# Procedure, shortened: as §1
# [8] = target: SPIB (Homo sapiens, UniProt Q01892 1-262); details: protein: recombinant; tags: N-terminal GST; dsDNA, one strand shown
# SPIB, sequence (Q01892 whole entry): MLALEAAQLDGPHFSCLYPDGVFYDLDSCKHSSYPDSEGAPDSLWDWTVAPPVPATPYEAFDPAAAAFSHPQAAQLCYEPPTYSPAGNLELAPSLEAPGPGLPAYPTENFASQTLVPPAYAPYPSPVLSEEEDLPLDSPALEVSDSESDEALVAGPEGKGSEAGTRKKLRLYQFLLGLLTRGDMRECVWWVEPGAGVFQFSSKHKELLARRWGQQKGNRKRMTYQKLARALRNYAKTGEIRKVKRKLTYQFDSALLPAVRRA
# Procedure, shortened: as §1
# [9] = target: T6, ELK3 (Homo sapiens, UniProt P41970 1-407); details: protein: recombinant; tags: N-terminal GST; dsDNA, one strand shown
# T6 sequence: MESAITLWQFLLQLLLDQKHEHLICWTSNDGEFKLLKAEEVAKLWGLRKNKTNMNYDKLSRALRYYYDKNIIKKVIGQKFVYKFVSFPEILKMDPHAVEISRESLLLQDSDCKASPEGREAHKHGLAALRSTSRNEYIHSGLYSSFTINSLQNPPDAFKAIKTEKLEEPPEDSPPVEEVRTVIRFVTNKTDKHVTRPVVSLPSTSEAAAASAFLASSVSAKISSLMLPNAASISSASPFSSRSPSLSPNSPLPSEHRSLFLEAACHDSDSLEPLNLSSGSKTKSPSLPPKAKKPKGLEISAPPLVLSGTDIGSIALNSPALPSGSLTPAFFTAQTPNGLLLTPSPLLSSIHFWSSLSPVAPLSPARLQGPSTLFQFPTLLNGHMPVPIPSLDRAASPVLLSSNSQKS
# Procedure, shortened: as §1
# [10] = target: T7, FEV (Homo sapiens, UniProt Q99581 1-238); details: protein: recombinant; tags: N-terminal GST; dsDNA, one strand shown
# T7 sequence: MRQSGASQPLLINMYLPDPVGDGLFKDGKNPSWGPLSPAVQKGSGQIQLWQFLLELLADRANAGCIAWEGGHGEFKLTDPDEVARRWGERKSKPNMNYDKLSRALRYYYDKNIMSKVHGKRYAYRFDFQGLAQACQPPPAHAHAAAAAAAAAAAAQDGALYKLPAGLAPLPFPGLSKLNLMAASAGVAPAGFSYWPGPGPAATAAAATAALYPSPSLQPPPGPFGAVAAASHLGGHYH
# Procedure, shortened: as §1
# [11] = target: ETV5 (Homo sapiens, UniProt P41161 1-510); details: protein: recombinant; tags: N-terminal GST; dsDNA, one strand shown
# ETV5, sequence (P41161 whole entry): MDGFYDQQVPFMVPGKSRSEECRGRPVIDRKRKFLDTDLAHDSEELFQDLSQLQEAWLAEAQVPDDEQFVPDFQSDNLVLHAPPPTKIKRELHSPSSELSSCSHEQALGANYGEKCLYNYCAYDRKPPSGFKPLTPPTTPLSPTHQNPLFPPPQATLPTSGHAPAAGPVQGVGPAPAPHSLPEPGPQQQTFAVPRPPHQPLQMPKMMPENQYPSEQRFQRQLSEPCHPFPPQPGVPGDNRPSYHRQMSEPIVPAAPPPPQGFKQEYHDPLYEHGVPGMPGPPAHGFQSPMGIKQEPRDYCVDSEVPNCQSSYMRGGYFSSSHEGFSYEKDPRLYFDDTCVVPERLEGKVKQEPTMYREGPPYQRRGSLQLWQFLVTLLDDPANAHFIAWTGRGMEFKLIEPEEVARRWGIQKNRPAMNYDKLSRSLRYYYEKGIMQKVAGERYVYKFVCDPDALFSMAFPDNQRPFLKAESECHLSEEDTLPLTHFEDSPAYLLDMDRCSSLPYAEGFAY
# Procedure, shortened: as §1
# [12] = target: HSF1 (Homo sapiens, UniProt Q00613 1-529); details: protein: recombinant; tags: N-terminal GST; chain copies: 3; dsDNA, one strand shown
# HSF1, sequence (Q00613 whole entry): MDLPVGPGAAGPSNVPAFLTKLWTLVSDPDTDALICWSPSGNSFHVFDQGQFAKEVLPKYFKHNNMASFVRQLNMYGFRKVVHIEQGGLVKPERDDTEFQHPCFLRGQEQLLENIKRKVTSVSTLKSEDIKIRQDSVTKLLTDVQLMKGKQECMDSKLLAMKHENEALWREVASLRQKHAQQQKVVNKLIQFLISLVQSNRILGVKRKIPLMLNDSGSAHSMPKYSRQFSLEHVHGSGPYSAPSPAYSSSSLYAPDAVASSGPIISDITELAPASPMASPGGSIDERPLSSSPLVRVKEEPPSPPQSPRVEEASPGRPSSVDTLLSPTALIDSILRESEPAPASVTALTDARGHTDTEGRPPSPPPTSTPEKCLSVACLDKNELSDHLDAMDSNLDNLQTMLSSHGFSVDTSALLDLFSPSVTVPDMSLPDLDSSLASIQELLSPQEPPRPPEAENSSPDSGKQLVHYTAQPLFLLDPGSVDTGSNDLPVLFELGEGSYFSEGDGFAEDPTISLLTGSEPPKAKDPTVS
# Procedure, shortened: as §1
# [13] = target: T8, SPIC (Homo sapiens, UniProt Q8N5J4 1-248); details: protein: recombinant; tags: N-terminal GST; dsDNA, one strand shown
# T8 sequence: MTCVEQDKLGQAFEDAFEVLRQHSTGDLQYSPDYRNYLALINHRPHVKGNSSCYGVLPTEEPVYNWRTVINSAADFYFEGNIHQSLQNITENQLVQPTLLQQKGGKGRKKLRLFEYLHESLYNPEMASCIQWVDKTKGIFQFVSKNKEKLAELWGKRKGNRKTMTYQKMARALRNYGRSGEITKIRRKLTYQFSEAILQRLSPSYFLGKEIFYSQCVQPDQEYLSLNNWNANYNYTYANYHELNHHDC
# Procedure, shortened: as §1
# [14] = target: ELF4 (Homo sapiens, UniProt Q99607 1-663); details: protein: recombinant; tags: N-terminal GST; dsDNA, one strand shown
# ELF4, sequence (Q99607 whole entry): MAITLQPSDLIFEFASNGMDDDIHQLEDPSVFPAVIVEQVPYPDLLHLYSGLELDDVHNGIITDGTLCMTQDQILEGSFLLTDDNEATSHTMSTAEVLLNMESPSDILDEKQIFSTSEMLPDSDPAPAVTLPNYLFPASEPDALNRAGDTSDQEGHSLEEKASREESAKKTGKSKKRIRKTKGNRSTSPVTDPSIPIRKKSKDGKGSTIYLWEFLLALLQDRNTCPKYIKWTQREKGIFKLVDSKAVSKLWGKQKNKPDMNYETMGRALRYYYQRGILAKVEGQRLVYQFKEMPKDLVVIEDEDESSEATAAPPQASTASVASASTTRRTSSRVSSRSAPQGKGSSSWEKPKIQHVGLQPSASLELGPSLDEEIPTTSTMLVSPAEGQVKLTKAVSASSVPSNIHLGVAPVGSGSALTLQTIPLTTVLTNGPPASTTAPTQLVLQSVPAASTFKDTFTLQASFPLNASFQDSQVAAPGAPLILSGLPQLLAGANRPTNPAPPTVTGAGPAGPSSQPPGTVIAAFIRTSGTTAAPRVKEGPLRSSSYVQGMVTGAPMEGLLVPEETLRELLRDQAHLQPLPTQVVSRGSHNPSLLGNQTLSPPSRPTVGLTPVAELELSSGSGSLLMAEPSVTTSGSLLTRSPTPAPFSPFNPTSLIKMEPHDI
# Procedure, shortened: as §1
# [15] = target: T9, ELK4 (Homo sapiens, UniProt P28324-2 1-405); details: protein: recombinant; tags: N-terminal GST; dsDNA, one strand shown
# T9 sequence: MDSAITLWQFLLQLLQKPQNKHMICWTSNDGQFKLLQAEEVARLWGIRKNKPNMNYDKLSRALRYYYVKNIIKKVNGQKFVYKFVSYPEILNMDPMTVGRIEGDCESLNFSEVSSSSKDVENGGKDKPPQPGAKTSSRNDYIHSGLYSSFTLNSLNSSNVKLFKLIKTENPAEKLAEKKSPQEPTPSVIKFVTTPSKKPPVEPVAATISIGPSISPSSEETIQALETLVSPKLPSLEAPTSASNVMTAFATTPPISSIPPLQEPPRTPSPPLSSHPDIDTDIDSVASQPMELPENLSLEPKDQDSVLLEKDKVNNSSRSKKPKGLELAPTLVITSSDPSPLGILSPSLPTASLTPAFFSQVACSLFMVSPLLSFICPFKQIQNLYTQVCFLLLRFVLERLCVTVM
# Procedure, shortened: as §1
# [16] = target: T10, ETV2 (Homo sapiens, UniProt O00321 1-342); details: protein: recombinant; tags: N-terminal GST; dsDNA, one strand shown
# T10 sequence: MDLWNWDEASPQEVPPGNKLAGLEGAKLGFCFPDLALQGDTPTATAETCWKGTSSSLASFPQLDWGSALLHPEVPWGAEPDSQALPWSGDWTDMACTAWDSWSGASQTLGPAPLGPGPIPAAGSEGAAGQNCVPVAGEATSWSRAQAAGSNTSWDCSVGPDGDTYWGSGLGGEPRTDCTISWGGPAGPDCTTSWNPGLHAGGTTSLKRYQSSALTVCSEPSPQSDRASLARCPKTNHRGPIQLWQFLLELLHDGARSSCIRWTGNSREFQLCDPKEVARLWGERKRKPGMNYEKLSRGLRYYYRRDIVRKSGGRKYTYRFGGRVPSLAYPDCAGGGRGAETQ
# Procedure, shortened: as §1
# [17] = target: T11, ELF3 (Homo sapiens, UniProt P78545 1-371); details: protein: recombinant; tags: N-terminal GST; dsDNA, one strand shown
# T11 sequence: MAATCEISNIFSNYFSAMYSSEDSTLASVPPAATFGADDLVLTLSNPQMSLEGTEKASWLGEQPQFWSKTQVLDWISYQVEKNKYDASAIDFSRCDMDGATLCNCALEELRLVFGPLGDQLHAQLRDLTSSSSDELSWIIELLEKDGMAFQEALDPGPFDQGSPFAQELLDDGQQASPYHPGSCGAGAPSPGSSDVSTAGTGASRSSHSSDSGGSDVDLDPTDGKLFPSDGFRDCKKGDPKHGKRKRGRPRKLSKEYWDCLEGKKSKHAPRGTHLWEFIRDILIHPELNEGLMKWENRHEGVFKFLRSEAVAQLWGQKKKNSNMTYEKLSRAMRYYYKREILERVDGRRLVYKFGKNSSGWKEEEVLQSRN
# Procedure, shortened: as §1
# [18] = target: CRX (Homo sapiens, UniProt O43186 1-299); details: protein: recombinant; tags: N-terminal GST; dsDNA, one strand shown
# CRX, sequence (O43186 whole entry): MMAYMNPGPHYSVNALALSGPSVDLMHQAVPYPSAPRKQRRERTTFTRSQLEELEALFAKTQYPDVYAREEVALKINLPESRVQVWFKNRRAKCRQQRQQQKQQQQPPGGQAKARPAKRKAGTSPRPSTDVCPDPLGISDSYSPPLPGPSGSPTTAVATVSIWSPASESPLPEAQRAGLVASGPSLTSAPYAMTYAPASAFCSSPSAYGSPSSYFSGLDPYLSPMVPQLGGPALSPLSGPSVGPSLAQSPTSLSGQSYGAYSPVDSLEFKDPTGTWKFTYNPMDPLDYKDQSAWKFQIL
# Procedure, shortened: as §1
# [19] = target: ETV1 (Homo sapiens, UniProt P50549 1-477); details: protein: recombinant; tags: N-terminal GST; dsDNA, one strand shown
# ETV1, sequence (P50549 whole entry): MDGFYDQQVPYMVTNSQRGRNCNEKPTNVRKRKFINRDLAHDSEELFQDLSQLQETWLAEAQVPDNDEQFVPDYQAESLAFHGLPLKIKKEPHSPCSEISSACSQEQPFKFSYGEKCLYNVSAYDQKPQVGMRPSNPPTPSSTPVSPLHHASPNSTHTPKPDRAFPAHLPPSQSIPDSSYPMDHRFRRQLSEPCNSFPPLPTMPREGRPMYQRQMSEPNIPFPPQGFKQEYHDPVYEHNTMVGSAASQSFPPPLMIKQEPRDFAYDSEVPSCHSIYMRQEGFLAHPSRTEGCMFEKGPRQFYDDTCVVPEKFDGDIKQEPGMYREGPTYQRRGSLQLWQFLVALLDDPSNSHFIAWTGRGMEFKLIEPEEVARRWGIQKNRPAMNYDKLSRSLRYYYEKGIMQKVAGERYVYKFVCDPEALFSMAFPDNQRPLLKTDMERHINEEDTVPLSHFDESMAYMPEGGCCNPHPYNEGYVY
# Procedure, shortened: as §1
sequence,measurement,setting,value
CTACCG,binding signal,[1],"1.44 fold enrichment (6-mer frequency, TF over GST control)"
same,binding signal,[2],"1.71 fold enrichment (6-mer frequency, TF over GST control)"
same,binding signal,[3],"1.58 fold enrichment (6-mer frequency, TF over GST control)"
same,binding signal,[4],"1.5 fold enrichment (6-mer frequency, TF over GST control)"
same,binding signal,[5],"1.64 fold enrichment (6-mer frequency, TF over GST control)"
same,binding signal,[6],"1.55 fold enrichment (6-mer frequency, TF over GST control)"
same,binding signal,[7],"1.52 fold enrichment (6-mer frequency, TF over GST control)"
same,binding signal,[8],"1.73 fold enrichment (6-mer frequency, TF over GST control)"
same,binding signal,[9],"1.57 fold enrichment (6-mer frequency, TF over GST control)"
same,binding signal,[10],"1.7 fold enrichment (6-mer frequency, TF over GST control)"
same,binding signal,[11],"1.64 fold enrichment (6-mer frequency, TF over GST control)"
same,binding signal,[12],"1.16 fold enrichment (6-mer frequency, TF over GST control)"
same,binding signal,[13],"1.62 fold enrichment (6-mer frequency, TF over GST control)"
same,binding signal,[14],"1.59 fold enrichment (6-mer frequency, TF over GST control)"
same,binding signal,[15],"1.38 fold enrichment (6-mer frequency, TF over GST control)"
same,binding signal,[16],"1.47 fold enrichment (6-mer frequency, TF over GST control)"
same,binding signal,[17],"1.67 fold enrichment (6-mer frequency, TF over GST control)"
same,binding signal,[18],"1.02 fold enrichment (6-mer frequency, TF over GST control)"
same,binding signal,[19],"1.62 fold enrichment (6-mer frequency, TF over GST control)"
